Among the data in ChEMBL document CHEMBL3988442, “University of Dundee, Small-Polar-MMV Screening Library” (2021) are Percent Effect values, retold here.

Molecules are shown by their SMILES.

The target of the test is AMP-activated protein kinase, AMPK (Homo sapiens) (UniProt P54646+O43741+P54619+Q9UGJ0+Q9Y478+Q13131+Q9UGI9). The test is described as follows: AMP-dependent Kinase enzyme assay. An in vitro enzyme assay that detects ADP turnover that is directly proportional to AMPK activity. This uses naive AMPK that is activated during the assay with MK-8722. Also on record: scale not given: direction of the effect not stated beside the values. Format: functional. To be noted: 30 µM.
As for `COc1cccc(-c2n[nH]cc2-c2nc(CN3CCCC3)no2)c1`, the Percent Effect is -4.34%. In the case of `CC1CN(CC(=O)NCc2ccc(F)cc2)CCN1c1nccs1` (stereo not given), the Percent Effect stood at 10.2%.

On to `CN(Cc1ccc(F)cc1)Cc1cc2c(cc1Br)OCCO2`, for which the Percent Effect is -2.13%.

Turning to `CS(=O)(=O)N1CCCCC1c1ccc(Nc2cnccn2)nc1` (stereo not given), the Percent Effect is 4.25%.

Turning to `Cc1ccsc1C(CNC(=O)c1cc(=O)[nH]c(=O)[nH]1)N(C)C` (stereo not given), the Percent Effect was 3.78%. Turning to `CS(=O)(=O)NCC1(O)CCCN(C(=O)CCn2cc(Cl)cn2)CC1` (stereo not given), the Percent Effect is -0.47%.

`Cc1cc(C(=O)NCCN2CCCCC2C)nn1C(C)(C)C` (stereo not given): the Percent Effect came to 1.65%. The same measure for `CCc1cnc(CNC(=O)NCCc2ccc(O)cc2)s1`: 47.9%.

Turning to `CN(C)S(=O)(=O)c1ccc(=O)n(CC2CCCO2)c1` (stereo not given), the Percent Effect came to 20.4%. The figure for `Cc1nonc1CNC(=O)C(C)Oc1ccccc1F` (stereo not given) is 5.55%; for `Cc1ccc(CN(CCN(C)C)Cc2c(C)nc3sccn23)o1` it is 14.3%; for `CCOC(=O)N(C)C1CCN(Cc2cnc3ccccn23)CC1` it is 0.795%. Regarding `CC(=O)N1CCC(NC(=O)CN2CCCc3c(C)ccc(F)c32)CC1`, the Percent Effect is 5.92%. The figure for `Cc1ncsc1CCC(=O)N(C)Cc1nc2ccccc2n1C` is 0.381%; for `CC(C)[C@H]1CN(Cc2nccn2C)C[C@@H]1NC(=O)CCS(C)(=O)=O` it is 1.59%. In the case of `Cc1cccc(-c2nccnc2C2CCCN(C)C2)c1` (stereo not given), the Percent Effect stood at 11.8%. The same measure for `CNS(=O)(=O)CC(=O)N1CCC(c2cc3ccccc3[nH]2)CC1`: 16.4%. The figure for `CCC(Nc1ccc(CCN2CCOCC2)cc1)C(N)=O` (stereo not given) is -3.46%; for `CC(=O)N1CCCC1CCc1ccc(Cl)nn1` (stereo not given) it is 12.8%. The figure for `CC(C)NC(=O)C1(Cc2ccccc2-c2cncnc2)CCCNC1` (stereo not given) is 18.8%.
